The supplement of paper PMC4466140

Tests used:
Assay in all cases: SPOT peptide array binding signal intensity (averaged, normalized) (arbitrary units (background-subtracted, floor 0; scale differs between SH3 domains)); higher = stronger binding of the SH3 domain to the peptide
AgAbp1 = molecular target: AgAbp1
Summary of the method: (§1)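 Binding signal refers to normalized, background-subtracted spot intensity averaged over replicates, expressed in arbitrary units that differ between domains. GST-fused SH3 domains from four yeast species were incubated at 10 μg/ml overnight at 4°C on cellulose membranes of synthetic 15-mer peptides with cysteines replaced by serines. Bound protein was detected with anti-GST antibody, an HRP anti-mouse secondary and luminol, and quantified with Genespotter.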

AgBbc1 = molecular target: AgBbc1
Summary of the method: as §1

AgBem1-D1 = molecular target: AgBem1-D1
Summary of the method: as §1

AgBzz1-D1 = molecular target: AgBzz1-D1
Summary of the method: as §1

AgBzz1-D2 = molecular target: AgBzz1-D2
Summary of the method: as §1

AgCyk3 = molecular target: AgCyk3
Summary of the method: as §1

AgFus1 = molecular target: AgFus1
Summary of the method: as §1

AgHof1 = molecular target: AgHof1
Summary of the method: as §1

AgHse1 = molecular target: AgHse1
Summary of the method: as §1

AgLsb1 = molecular target: AgLsb1
Summary of the method: as §1

AgLsb4 = molecular target: AgLsb4
Summary of the method: as §1

AgMyo5 = molecular target: AgMyo5
Summary of the method: as §1

AgNbp2 = molecular target: AgNbp2
Summary of the method: as §1

AgRvs167 = molecular target: AgRvs167
Summary of the method: as §1

AgSho1 = molecular target: AgSho1
Summary of the method: as §1

AgSla1-D1-D2 = molecular target: AgSla1-D1-D2
Summary of the method: as §1

AgSla1-D3 = molecular target: AgSla1-D3
Summary of the method: as §1

CaAbp1-D1 = molecular target: CaAbp1-D1
Summary of the method: as §1

CaAbp1-D2 = molecular target: CaAbp1-D2
Summary of the method: as §1

CaBbc1 = molecular target: CaBbc1
Summary of the method: as §1

CaBem1-D1 = molecular target: CaBem1-D1
Summary of the method: as §1

CaBzz1-D1 = molecular target: CaBzz1-D1
Summary of the method: as §1

CaBzz1-D2 = molecular target: CaBzz1-D2
Summary of the method: as §1

CaCyk3 = molecular target: CaCyk3
Summary of the method: as §1

CaFus1 = molecular target: CaFus1
Summary of the method: as §1

CaHof1 = molecular target: CaHof1
Summary of the method: as §1

CaHse1 = molecular target: CaHse1
Summary of the method: as §1

CaLsb1 = molecular target: CaLsb1
Summary of the method: as §1

CaLsb4 = molecular target: CaLsb4
Summary of the method: as §1

CaMyo5 = molecular target: CaMyo5
Summary of the method: as §1

CaNbp2 = molecular target: CaNbp2
Summary of the method: as §1

CaRvs167 = molecular target: CaRvs167
Summary of the method: as §1

CaRvs167-3 = molecular target: CaRvs167-3
Summary of the method: as §1

CaSho1 = molecular target: CaSho1
Summary of the method: as §1

CaSla1-D1-D2 = molecular target: CaSla1-D1-D2
Summary of the method: as §1

CaSla1-D3 = molecular target: CaSla1-D3
Summary of the method: as §1

ScAbp1 = molecular target: ScAbp1
Summary of the method: as §1

GKFIPSRPAPKPPSS
SPOT peptide array binding signal intensity (AgAbp1): 978 | SPOT peptide array binding signal intensity (AgBbc1): 1050 | SPOT peptide array binding signal intensity (AgBem1-D1): 328 | SPOT peptide array binding signal intensity (AgBzz1-D1): 46 | SPOT peptide array binding signal intensity (AgBzz1-D2): 37 | SPOT peptide array binding signal intensity (AgCyk3): 2 | SPOT peptide array binding signal intensity (AgFus1): ≤ 0 | SPOT peptide array binding signal intensity (AgHof1): 51.8 | SPOT peptide array binding signal intensity (AgHse1): 8 | SPOT peptide array binding signal intensity (AgLsb1): 218 | SPOT peptide array binding signal intensity (AgLsb4): 19 | SPOT peptide array binding signal intensity (AgMyo5): 1850 | SPOT peptide array binding signal intensity (AgNbp2): 4160 | SPOT peptide array binding signal intensity (AgRvs167): 2.83 | SPOT peptide array binding signal intensity (AgSho1): 17 | SPOT peptide array binding signal intensity (AgSla1-D1-D2): 35 | SPOT peptide array binding signal intensity (AgSla1-D3): 9.25 | SPOT peptide array binding signal intensity (CaAbp1-D1): 922 | SPOT peptide array binding signal intensity (CaAbp1-D2): 764 | SPOT peptide array binding signal intensity (CaBbc1): 1370 | SPOT peptide array binding signal intensity (CaBem1-D1): 2020 | SPOT peptide array binding signal intensity (CaBzz1-D1): 1860 | SPOT peptide array binding signal intensity (CaBzz1-D2): 808 | SPOT peptide array binding signal intensity (CaCyk3): 88.5 | SPOT peptide array binding signal intensity (CaFus1): 54.5 | SPOT peptide array binding signal intensity (CaHof1): 0.5 | SPOT peptide array binding signal intensity (CaHse1): ≤ 0 | SPOT peptide array binding signal intensity (CaLsb1): ≤ 0 | SPOT peptide array binding signal intensity (CaLsb4): 53 | SPOT peptide array binding signal intensity (CaMyo5): 24 | SPOT peptide array binding signal intensity (CaNbp2): 3600 | SPOT peptide array binding signal intensity (CaRvs167): 26.2 | SPOT peptide array binding signal intensity (CaRvs167-3): 3.25 | SPOT peptide array binding signal intensity (CaSho1): 36 | SPOT peptide array binding signal intensity (CaSla1-D1-D2): 684 | SPOT peptide array binding signal intensity (CaSla1-D3): 14.5 | SPOT peptide array binding signal intensity (ScAbp1): 127
